Hit rate of the full screen: of about 350,000 compounds, about 7,000 (2%) were called active. Cut-off read from the data, not from the text of the source: active = activation above about 40%; inconclusive = no clear call, values can overlap the other calls; inactive = below that. Many of the other results were omitted from the sample, so actives are more common in it than they were.

This test can be described thus: raisers of Bmi1 knock-in reporter signal – mouse ES cells, Bmi1 luciferase knock-in, single point, esBAF inhibitor project, primary screen (AID 602393).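 Note: 0% = median of the plate's neutral control wells and 100% = double that signal; a rise in the Bmi1 reporter signal indicates esBAF inhibition.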 The note with it: 24 h, at 12.5 µM, stronger effect = higher value, 100% = twice the neutral-well signal.
For the compound `COc1ccc(C2=Nc3ccccc3NC(=O)C2N(C(=O)c2cc3ccccc3[nH]2)c2ccccc2)cc1` (configuration not stated), the reporter increase was 47.8% (active).

As for `COc1cc2ccccc2cc1C(=O)Nc1ccc(S(=O)(=O)Nc2cc(C)on2)cc1`, the reporter increase is 5.76% (inactive).

Consider `Cc1cc(-c2cccs2)nc(-n2cccc2)n1`, for which the reporter increase was 17.4% (inactive).

As to `CN1CCCCN2[C@@H](CO)[C@@H](c3ccc(C4=CCCC4)cc3)[C@@H]2C1`, the reporter increase was -22.1% (inactive).

For `CSc1ccccc1NC(=O)c1cc(Cl)sc1Cl`, the reporter increase is -9.78% (inactive).

As to `C[C@@H]1CN([C@@H](C)CO)C(=O)Cc2cc(NS(=O)(=O)c3ccc(Cl)cc3)ccc2O[C@H]1CN(C)CC1CCCCC1`, the reporter increase was 3.84% (inactive).

`O=C(NNC(=O)c1cc2c(s1)CCCC2)c1ccccc1`: the reporter increase is 40.9% (active).

Consider `COC(=O)CCc1sc(Nc2ccc(Br)cc2)nc1-c1ccc(OC)cc1`, for which the reporter increase is 3.71% (inactive).

Consider `CCOC(=O)c1c(C)oc(C)c(C(=O)OCC)c1=O`, for which the reporter increase is -9.85% (inactive).

As for `C[C@@H]1CN([C@@H](C)CO)C(=O)c2cc(N(C)C)ccc2O[C@@H](C)CCCCO[C@H]1CN(C)Cc1ccncc1`, the reporter increase is -3.61% (inactive).

On to `CCOc1ccc(-n2c(SCC(=O)OC)nc3sc4c(c3c2=O)CCN(C)C4)cc1`, for which the reporter increase is 4.82% (inactive).

Turning to `CC(C)Cc1nnc(NC(=O)CCNC(=O)c2ccccc2Cl)s1`, the reporter increase is -1.82% (inactive).

Consider `Cc1cccc(S(=O)(=O)N2C[C@H]3[C@@H](c4ccccc42)[C@H](CO)N3Cc2ccc3c(c2)OCO3)c1`, for which the reporter increase was -3.41% (inactive).

`O=C1N=C(N2CCc3ccccc3C2)S/C1=C\c1ccc(O)cc1`: the reporter increase is -1.11% (inactive).

`COc1ccc2nc(SCC(=O)Nc3c(C)cc(C)cc3C)[nH]c2c1`: the reporter increase was -3.13% (inactive).

Take `O=C(NCCOc1ccccc1)c1ccccc1F`: the reporter increase is -7.45% (inactive).

In the case of `CNC[C@H]1Oc2ccc(NC(=O)Nc3ccc4c(c3)OCO4)cc2CC(=O)N([C@H](C)CO)C[C@H]1C`, the reporter increase is 0.772% (inactive).

Take `CN1C(=O)c2cc(NC(=O)Nc3ccccc3Cl)ccc2OC[C@H]2O[C@@H](CC(=O)O)CC[C@H]21`: the reporter increase is 3.49% (inactive).

Turning to `Cc1ccc(S(=O)(=O)N(C)C[C@@H]2Oc3c(NS(C)(=O)=O)cccc3C(=O)N([C@@H](C)CO)C[C@H]2C)cc1`, the reporter increase was -2.2% (inactive).

As to `O=C(Nc1cccc([N+](=O)[O-])c1)Nn1cnnc1`, the reporter increase was 9.77% (inactive).

On to `COc1ccc(-c2nnc(NC(=O)CS(=O)(=O)c3ccc(Cl)cc3)o2)c(OC)c1`, for which the reporter increase was -8.93% (inactive).

Take `O=C(Nc1ccc2c(c1)CCC2)c1ccc(Br)s1`: the reporter increase was 21.7% (inactive).

Consider `Cc1cccc(S(=O)(=O)N2C[C@@H]3[C@H](c4ccccc42)[C@H](CO)N3CC2CCOCC2)c1`, for which the reporter increase was 3.89% (inactive).

In the case of `C[C@@H]1CN([C@@H](C)CO)S(=O)(=O)c2ccc(-c3cncnc3)cc2O[C@@H]1CN(C)C(=O)C1CC1`, the reporter increase was -3.14% (inactive).

For `CCOC(=O)c1[nH]c(C)c(C(=O)OCC(=O)N2c3ccccc3CC2C)c1C` (configuration not stated), the reporter increase is -0.495% (inactive).

With `Cc1ccccc1OCC(=O)Nc1ccc2c(c1)ncn2C`, the reporter increase is 68.1% (active).

As for `O=C(OCc1ccc(-c2ccccc2)cc1)c1cccc(O)c1`, the reporter increase is 56.3% (active).

For `CN1CCN(C(=O)C[C@@H]2CC[C@@H]3[C@H](COC[C@@H](O)CN3Cc3cccc(F)c3)O2)CC1`, the reporter increase is 0.727% (inactive).

Regarding `O=C(NCCc1ccc(F)cc1)c1ccc2nccnc2c1`, the reporter increase is -17.6% (inactive).

As for `CCOC(=O)c1cc2cc(C)ccc2[nH]1`, the reporter increase was 70.2% (active).

As to `CCCNC(=O)C[C@H]1CC[C@H]2[C@@H](COC[C@H](O)CN2C(=O)CC)O1`, the reporter increase is 5.31% (inactive).

On to `Cc1cccc(C(=O)N[C@H](C(=O)NCc2cccs2)C(C)C)c1`, for which the reporter increase is -4.58% (inactive).

Regarding `COC(=O)/C(=C1\Oc2ccc(C(C)(C)C)cc2S1)C(F)(F)F`, the reporter increase was 53.4% (active).

For the compound `O=C(NCC[C@@H]1CC[C@@H](NC(=O)C2CCCC2)[C@H](CO)O1)c1cnccn1`, the reporter increase was -3.83% (inactive).

As for `COc1ccc(CN(C)C[C@@H]2OCCCC[C@H](C)Oc3ccc(NS(C)(=O)=O)cc3C(=O)N([C@@H](C)CO)C[C@H]2C)cc1`, the reporter increase was -1.93% (inactive).

In the case of `CCCn1c(C)cc(/C=C(\C#N)C(=O)OCC(=O)N(C)c2c(N)n(Cc3ccccc3)c(=O)[nH]c2=O)c1C`, the reporter increase was 9.72% (inactive).

Turning to `C[C@H](NC(=O)c1ccccc1)C(=O)OCC(=O)c1c[nH]c2ccccc12`, the reporter increase was 4.74% (inactive).

For the compound `C[C@@H]1CN([C@@H](C)CO)C(=O)c2cccc(NC(=O)Nc3ccc(C(F)(F)F)cc3)c2O[C@@H]1CN(C)S(=O)(=O)c1cccs1`, the reporter increase was 0.762% (inactive).

On to `CCC(=O)Nc1ccc2c(c1)OC[C@H](C)N(Cc1ccccc1F)C[C@H](C)[C@@H](OC)CN(C)C2=O`, for which the reporter increase is 0.435% (inactive).

On to `Cc1ccc(-c2cc(=O)c3ccc(F)cc3[nH]2)cc1`, for which the reporter increase is 47.2% (active).

Consider `Nc1ccc(N=Nc2ccccc2Cl)c(N)n1`, for which the reporter increase is 76% (active).

For the compound `Oc1ccc(-c2cccc(-c3ccc(O)cc3)c2)cc1`, the reporter increase was 57.6% (active).

For `Cc1cccc(CN(C)C[C@@H]2OCc3cn(nn3)CCCC(=O)N([C@@H](C)CO)C[C@H]2C)c1`, the reporter increase is -0.643% (inactive).

As to `O=C(Cc1cccs1)N1CCCC(c2nc(-c3ccc(S(=O)(=O)N4CCCC4)cc3)no2)C1` (configuration not stated), the reporter increase is -3.86% (inactive).

In the case of `O=S(=O)(Nc1ccc2nc(N3CCOCC3)sc2c1)c1ccccc1`, the reporter increase is 73% (active).

In the case of `O=C(C[C@H]1C=C[C@H](NC(=O)Nc2ccc(C(F)(F)F)cc2)[C@@H](CO)O1)NCCN1CCCC1`, the reporter increase is 3.94% (inactive).

For `COc1cccc(NC(=O)COC(=O)/C=C/c2ccco2)c1`, the reporter increase is -3.7% (inactive).

On to `Cc1ccc2cc(/C=N/Nc3ccc(C(=O)O)cc3)c(Cl)nc2c1`, for which the reporter increase was 63.2% (active).

Regarding `Fc1ccccc1COc1ccccc1CNCc1ccncc1`, the reporter increase was 2.36% (inactive).

As for `COc1ccc(/C=N/Nc2nc(-c3ccc(C)cc3)c(C#N)c(=O)[nH]2)cc1`, the reporter increase was -5.86% (inactive).

For the compound `CN1[C@@H]2CN(C(=O)c3ccc(F)cc3)c3ccccc3[C@@H]2[C@@H]1CO`, the reporter increase was 2.63% (inactive).

Consider `CN(C)C(=O)C[C@@H]1CC[C@@H](NS(=O)(=O)c2ccccc2)[C@H](CO)O1`, for which the reporter increase was -9.26% (inactive).

Turning to `C[C@@H]1CCCCO[C@@H](CN(C)C(=O)Cc2ccccc2)[C@H](C)CN([C@@H](C)CO)C(=O)c2cc(NC(=O)Nc3ccc(F)cc3)ccc2O1`, the reporter increase is 1.88% (inactive).

Regarding `CC1CCN(c2ccc(-c3ccc(NC(=O)c4ccco4)cc3)nn2)CC1`, the reporter increase was 55.6% (active).

Take `COc1ccc(/C=C/C(=O)c2cc(Br)ccc(=O)c2O)cc1`: the reporter increase was -9.92% (inactive).

As for `CCCNC(=O)[C@@H]1[C@@H](CO)[C@@H]2Cn3c(ccc(/C=C/c4ccccc4)c3=O)[C@H]1N2CCC`, the reporter increase is -5.3% (inactive).

For the compound `CCOC(=O)c1c(C)[nH]c(C(=O)OCC(=O)c2ccc(OC)cc2OC)c1C`, the reporter increase was 6.18% (inactive).

For `Fc1cccc(Cc2c(-c3ccc(Cl)cc3)nc3ccc(Cl)cn23)c1`, the reporter increase was 7.58% (inactive).

With `C[C@H](CO)N1C[C@H](C)[C@@H](CN(C)C(=O)Nc2ccc3c(c2)OCO3)OCCCC[C@H](C)Oc2ccc(NS(=O)(=O)c3cn(C)cn3)cc2C1=O`, the reporter increase is -2.06% (inactive).

In the case of `O=C(NC(=S)NC1CCCCC1)c1ccc(Cl)cc1`, the reporter increase was 92.1% (active).

As to `O=C(c1ccco1)N1CCN(C(=S)Nc2cc(F)cc(F)c2)CC1`, the reporter increase was 7.97% (inactive).

`COCc1cn(CC[C@H]2CC[C@H](NC(=O)c3ccncc3)[C@H](CO)O2)nn1`: the reporter increase is -3.19% (inactive).

Regarding `CN1c2ccc(C#Cc3ccccc3F)cc2[C@@H]2[C@@H](CCN2C(=O)Cc2cccnc2)[C@H]1CO`, the reporter increase is 1.33% (inactive).

As for `O=C(Nc1ccc2c(c1)OCO2)N[C@@H]1CC[C@H](CC(=O)N2CCN(c3ccccc3)CC2)O[C@@H]1CO`, the reporter increase is -0.613% (inactive).

Take `O=C(COC(=O)Cc1ccc(Cl)cc1Cl)NCc1ccco1`: the reporter increase is -12.6% (inactive).

In the case of `O=[N+]([O-])c1cc2ccccc2nc1-c1ccccc1`, the reporter increase is -3.44% (inactive).

Consider `Cc1ccc(-c2csc(N(Cc3ccco3)C(=O)c3cccs3)n2)cc1`, for which the reporter increase was 2.94% (inactive).

As to `C[C@@H]1CN([C@H](C)CO)C(=O)c2cc(-c3ccncc3)cnc2O[C@@H]1CN(C)C(=O)Cc1cccnc1`, the reporter increase is -2.67% (inactive).

As for `COc1ccccc1-c1nnc(SCC(=O)N2CC(C)CC(C)C2)o1` (configuration not stated), the reporter increase was 0.0545% (inactive).

For the compound `O=C(C[C@H]1CC[C@H](NC(=O)c2ccc3c(c2)OCO3)[C@H](CO)O1)NCc1ccc(Oc2ccccc2)cc1`, the reporter increase was -8.21% (inactive).

On to `Cc1noc(C)c1NC(=O)N(C)C[C@@H]1Oc2ccc(NS(=O)(=O)c3ccc(Cl)cc3)cc2C(=O)N([C@@H](C)CO)C[C@H]1C`, for which the reporter increase is -6.44% (inactive).

As for `O=C(Cc1ccc(F)cc1)N/N=C/c1ccc2c(c1)OCO2`, the reporter increase was 52.6% (active).

`OCCCN1c2ccccc2Nc2nnc(-c3ccccc3)cc21`: the reporter increase was 45.3% (active).

On to `COCC1CCCN(C(=O)c2ccc3oc(C(C)C)nc3c2)C1` (configuration not stated), for which the reporter increase was 21.9% (inactive).

As to `Cc1cccc2nc(CNc3ccc(F)cc3)cn12`, the reporter increase is 56.3% (active).

`COc1ccc(CNC(=O)C[C@H]2CC[C@H](NC(=O)Nc3ccc4c(c3)OCO4)[C@H](CO)O2)cc1`: the reporter increase is -2.93% (inactive).

As to `CCc1ccc(NC(=O)N2CCc3ccccc3C2)cc1`, the reporter increase was 60.4% (active).

With `O=C(CSCc1ccc(Cl)cc1)N1CCCCC1`, the reporter increase was 47.9% (active).

For the compound `COC(=O)CNC(=O)c1ccccc1[N+](=O)[O-]`, the reporter increase was -1.18% (inactive).

With `CC(C)Sc1ncnc2c1cnn2-c1ccccc1`, the reporter increase was 19% (inactive).

With `COCC#Cc1cnc2c(c1)C(=O)N([C@H](C)CO)C[C@H](C)[C@@H](CN(C)C(=O)Nc1cc(F)ccc1F)O2`, the reporter increase is 6.3% (inactive).

In the case of `Cc1ccnc(NC(=O)CNC(=O)c2ccccc2)c1`, the reporter increase is 20.5% (inactive).

The values above are taken from PubChem BioAssay AID602393 (Broad Institute, 2012).
